HEK293 tox – cytotoxicity in counter-screen for GLP-1R inverse agonists; Potency, µM (highest dose often 38.3 µM), without a hit: top-dose activity change, negative = inhibition, most hits filed as inhibitors; AID 624418; actives 0.13% (n = 410,000); HEK293 cAMP-luciferase reporter cells, luminescence, 24 h;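 further: loss of luciferase light is scored as toxicity; on the % scale 0 is the no-effect control and ±100 the full control effect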
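A 23 nL compound transfer followed 12 hours of cell culture at 37 deg C; exposure then lasted 24 hr. Luciferase assay detection reagent was dispensed and plates read for luminescence after a 12 min room-temperature wait.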
GLP1R inv ag – inverse agonists of human GLP-1 receptor | actives 1.6% (n = 410,000) | Potency, µM (series often up to 38.3 µM), inactives show at the highest dose activity change, negative = inhibition, actives largely listed as inhibitors | HEK293 GLP-1R CRE-luciferase, luminescence, 24 h; GLP-1R form is constitutively active | P43220; further: on the % scale 0 is the no-effect control and ±100 the full control effect; nearly all actives have a fitted effect of over 55% in size
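Seeding at 200 cells/uL, 12 h culture, 24 hr compound treatment, then luciferase reagent and a luminescence read; cells are HEK293 stably expressing a constitutively active GLP-1R plus cAMP-responsive luciferase.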
RGS4 inhibitor – human RGS4 inhibition | Transcreener GDP fluorescence polarization, RGS4-accelerated GTP hydrolysis | Potency, µM (highest dose often 114 µM), for the others: at the highest dose activity change, negative = inhibition, most hits filed as inhibitors | P49798 | actives 0.039% (n = 390,000) | AID 504845; further: on the % scale 0 is the no-effect control and ±100 the full control effect; nearly all actives have a fitted effect of over 75% in size
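MLSMR compounds (23 nl, pin-transferred) preincubated 10 min at room temperature with a 500nM (2x) first reagent, then RGS4 at 900nM (2x) plus Transcreener GDP mix added; fluorescence polarization (620/688 nm) read before and after 90 min at 30 °C.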
GLP1R ag – activates the human GLP-1 receptor; AID 624172; P43220; HEK293 GLP-1R CRE-luciferase, luminescence, 4-6 h; cells express a hypersensitive GLP-1R form; actives 0.007% (n = 380,000); Potency, µM (doses to about 45.6 µM), for inactives: at the top dose activation, hits mostly activators; further: % of control where 0% means no effect
PTHR1 agonist – agonists of human PTHR1 parathyroid hormone receptor | AID 743266 | Potency, µM (titrated, usually from 115 µM), for inactives: at the highest dose activation, most hits filed as activators | actives 0.075% (n = 410,000) | HEK293 GP2 PTHR1 cells, GloSensor cAMP luminescence, 1 h; further: nearly all actives have a fitted effect of over 55% in size
Target sequence (Q03431 whole entry, looked up): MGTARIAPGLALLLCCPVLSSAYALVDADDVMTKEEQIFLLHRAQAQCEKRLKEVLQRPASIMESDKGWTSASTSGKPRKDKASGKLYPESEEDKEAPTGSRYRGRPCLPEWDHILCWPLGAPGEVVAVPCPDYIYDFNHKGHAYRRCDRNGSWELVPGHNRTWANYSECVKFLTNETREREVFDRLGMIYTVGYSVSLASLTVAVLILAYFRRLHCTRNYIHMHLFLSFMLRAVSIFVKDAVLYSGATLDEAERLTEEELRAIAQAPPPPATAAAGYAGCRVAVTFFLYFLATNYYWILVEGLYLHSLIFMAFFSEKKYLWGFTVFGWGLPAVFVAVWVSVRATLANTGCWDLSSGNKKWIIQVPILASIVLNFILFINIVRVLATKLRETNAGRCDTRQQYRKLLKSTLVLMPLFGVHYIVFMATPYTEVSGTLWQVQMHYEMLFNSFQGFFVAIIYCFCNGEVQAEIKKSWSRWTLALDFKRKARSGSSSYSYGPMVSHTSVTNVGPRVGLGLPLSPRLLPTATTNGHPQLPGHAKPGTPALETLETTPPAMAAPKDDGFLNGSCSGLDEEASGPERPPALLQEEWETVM
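HEK-293-derived GP2 cells expressing PTHR1 and a GloSensor cAMP reporter, 3,000/well, plated overnight, given luciferin plus IBMX (each 0.5 mM as added) for 1 h at 37 °C, then compound for 1 h at 37 °C. Luminescence was read after 15 min at room temperature.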
Starred values were filed as active, the others as inactive; [ ] = remark or other dose. In the library only some 1.7% were active in any assay of this set; here they are far more common. The call rests on the fitted dose curve; in most records, active means well fitted curve in the direction sought with a large enough effect; inconclusive means small, poorly fitted or top-dose-only effect, or another doubt; inactive means no such curve, though single readings can be large; an effect the other way counts as inactive or inconclusive. Potency means the concentration at half of the fitted maximal effect.

COc1cccc(NC(c2nnc(-c3ccccc3)o2)c2ccc(F)cc2Cl)c1 (stereo not given) was read as HEK293 tox 1%, GLP1R inv ag inconclusive, RGS4 inhibitor -5% and PTHR1 agonist -17%.
For COc1cc(C(=O)NC(c2ccccc2Cl)c2cc(Cl)c3cccnc3c2O)cc(OC)c1OC (stereo not given) the results were HEK293 tox -17%, GLP1R inv ag inconclusive, RGS4 inhibitor -2% and PTHR1 agonist -22%.
Screening Cc1cccc(-n2cc(-c3ccccc3)c3c(NC4CCCC4)ncnc32)c1 returned HEK293 tox 2%, GLP1R inv ag inconclusive, RGS4 inhibitor -2% and PTHR1 agonist inactive.
For O=C1N(c2ccccc2C(F)(F)F)O[C@]1(c1ccccc1)C1CCCC1 the results were HEK293 tox 1%, GLP1R inv ag 3%, RGS4 inhibitor -8%, GLP1R ag -1% and PTHR1 agonist inactive.
Screening Cc1cc(NC(=O)c2sc(Nc3ccc(F)c(Cl)c3)nc2N)no1 returned HEK293 tox 5%[7.66 µM], GLP1R inv ag 13%[7.66 µM], RGS4 inhibitor 3%, GLP1R ag -3% and PTHR1 agonist inactive.
For CC(C)c1ccc(NC(=O)N2CCN(c3ccc(Cl)c(Cl)c3)CC2)cc1 the results were HEK293 tox -23%, GLP1R inv ag 7.9µM*, RGS4 inhibitor -17% and PTHR1 agonist -90%.
Cc1cc(S(=O)(=O)Nc2ccc(-c3ccc(N4CCCCC4)nn3)cc2)c(C)cc1Cl was read as HEK293 tox -13%, GLP1R inv ag 7.1µM*, RGS4 inhibitor 23% and PTHR1 agonist inactive.
COc1cc(C(=O)OCC(=O)N(CC(C)C)C2CCS(=O)(=O)C2)cc(OC)c1C (stereo not given) was read as HEK293 tox -11%, GLP1R inv ag 9%, RGS4 inhibitor -6%, GLP1R ag -7% and PTHR1 agonist -20%.
For Cc1ccc([C@@H]2CC=C(C(=O)O)[C@H](c3ccc(Cl)cc3)N2S(=O)(=O)c2ccc(C)cc2)cc1 the results were HEK293 tox -13%, GLP1R inv ag inconclusive, RGS4 inhibitor -16%, GLP1R ag -5% and PTHR1 agonist -86%.
Screening CCc1ccc(C2=NN(C(=O)OC)C(O)(C(F)(F)F)C2)cc1 (stereo not given) returned HEK293 tox 0%, GLP1R inv ag 7.9µM*, RGS4 inhibitor -16%, GLP1R ag -1% and PTHR1 agonist -16%[57.5 µM].
`Clc1ccc(OC2CCN(Cc3nc(CC4CC4)no3)CC2)cc1` gave HEK293 tox 0%, GLP1R inv ag 2µM*, RGS4 inhibitor -3%, GLP1R ag 0% and PTHR1 agonist -23%.
Screening Cc1nc2ccc(C(=O)N(C)Cc3ccccc3)cn2c1N(C)C(=O)CCc1ccccc1 returned HEK293 tox 5%, GLP1R inv ag -20%, GLP1R ag -4% and PTHR1 agonist 14%.
For CC(C)(C)NC(=O)C(c1ccccc1)n1c(=O)c(-c2ccccc2)nc2ccccc21 (stereo not given) the results were HEK293 tox -2%, GLP1R inv ag 11µM* and PTHR1 agonist -15%.
Screening O=C(CN(Cc1ccccc1)S(=O)(=O)c1ccc(Br)cc1)NCc1ccco1 returned HEK293 tox 2%, GLP1R inv ag 7.9µM*, RGS4 inhibitor -17%, GLP1R ag 1% and PTHR1 agonist inactive.
COc1ccc(-c2nc(-c3ccccc3)c(-c3ccc(F)cc3)[nH]2)c(OC)c1C was read as HEK293 tox 2%, GLP1R inv ag inconclusive, RGS4 inhibitor -1% and PTHR1 agonist -7%.
CCCCNC(=O)C1(C)CCCCN1C(=O)c1cc(C)n(C(C)(C)C)n1 (stereo not given) was read as HEK293 tox 2%, GLP1R inv ag 13%, GLP1R ag 8% and PTHR1 agonist -3%.
For COc1cc(Cl)c(C)cc1Nc1c2c(nc3ccccc13)CCC2 the results were HEK293 tox inconclusive, GLP1R inv ag 11µM*, RGS4 inhibitor -7% and PTHR1 agonist -1%.
`COc1ccc(OC)c(NC(=S)NCCC(c2ccccc2)c2ccccc2)c1` gave HEK293 tox -20%, GLP1R inv ag 8.9µM*, RGS4 inhibitor -26%, GLP1R ag 2% and PTHR1 agonist -34%.
Screening CCOC(=O)C(=O)Cc1cccnn1 returned HEK293 tox 7%, GLP1R inv ag 8%, RGS4 inhibitor -34%, GLP1R ag -2% and PTHR1 agonist inactive.
For CCCCNC(=S)NNC(=O)CCn1cc(C)cn1 the results were HEK293 tox inconclusive, GLP1R inv ag 7.9µM*, RGS4 inhibitor -1%, GLP1R ag -1% and PTHR1 agonist inactive.
Screening CC1(C(=O)NCc2cccs2)Cc2c(-c3cccc(C(F)(F)F)c3)ccnc2O1 (stereo not given) returned HEK293 tox inconclusive, GLP1R inv ag inconclusive, GLP1R ag 5% and PTHR1 agonist -18%.
`O=C(OCC(=O)N(CCc1ccccc1)Cc1ccccc1)c1ccccc1NCCO` gave HEK293 tox -13%, GLP1R inv ag 10µM*, RGS4 inhibitor 4%, GLP1R ag 6% and PTHR1 agonist -6%.
O=C(CNC(c1ccccc1)c1ccccc1)NCc1ccccc1Cl was read as HEK293 tox 3%, GLP1R inv ag 10µM*, RGS4 inhibitor -6%, GLP1R ag 13% and PTHR1 agonist -6%.
CC1CCC(N(C)C(=O)CN2C(=O)NC(c3ccccc3)(c3ccccc3)C2=O)CC1 (stereo not given) was read as HEK293 tox -2%, GLP1R inv ag 10µM*, GLP1R ag -3% and PTHR1 agonist -26%.
Screening CSc1ccccc1NC(=O)CN(C)C(=O)COc1ncnc2ccccc12 returned HEK293 tox -5%, GLP1R inv ag 11%, RGS4 inhibitor -1%, GLP1R ag 1% and PTHR1 agonist inactive.
COC(=O)c1[nH]c2ccc(C)cc2c1NC(=O)CN1CCCC(C)(C)C1 was read as HEK293 tox 0%, GLP1R inv ag 2.2µM*, RGS4 inhibitor 2%, GLP1R ag -7% and PTHR1 agonist -12%[57.5 µM].
`CCOc1ccc(-c2c(C(=O)N/N=C/c3ccc(C)s3)nnn2-c2nonc2N)cc1` gave HEK293 tox -6%, GLP1R inv ag 11µM*, RGS4 inhibitor 5%, GLP1R ag -2% and PTHR1 agonist -10%.
Cc1cc2c(cc1C)CSC(c1ccccc1OC(=O)C(C)C)SC2 was read as HEK293 tox -15%, GLP1R inv ag 10µM*, RGS4 inhibitor 6%, GLP1R ag 1% and PTHR1 agonist -14%.
